# Source: the supplement of paper PMC10037445
# The full ranking holds about 2,900 compounds; the median of “NF-kB SEAP reporter activity, fold change vs agonist alone” is about 0.99, and the highest 2% start at about 2.6. The full list was thinned out, with the highest values kept by preference.
# Experiments:
# [1] = tested on: RAW-Dual; test: NF-kB SEAP reporter activity, fold change vs agonist alone; higher = enhanced NF-kB activity
# Method in brief: (§1)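 Supernatant from RAW-Dual macrophages was read after 20 hours for IRF by QuantiLuc luminescence and for NF-κB by QuantiBlue absorbance at 620 nm. The cells (50,000 cells/well in DMEM, 384-well plates, 37 °C, 5% CO2) had received 50 nL of library stock by pin tool and, 1 h later, a PRR agonist. Reporter activity is expressed relative to agonist-alone wells as fold change, and wells were flagged cytotoxic if IncuCyte confluency was under 70% of agonist controls in both mask sets.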
# [2] = tested on: RAW-Dual; test: NF-kB SEAP reporter activity, fold change vs agonist alone; cytotoxicity flag (confluency mask): not cytotoxic; higher = enhanced NF-kB activity
# Method in brief: as §1
# [3] = tested on: RAW-Dual; test: NF-kB SEAP reporter activity, fold change vs agonist alone; cytotoxicity flag (confluency mask): cytotoxic (confluency <70% of control); higher = enhanced NF-kB activity
# Method in brief: as §1
# [4] = library stock concentration (final ~1000-fold dilution): 10 mM, cytotoxicity flag (confluency mask): not cytotoxic, agonist: Imiquimod (TLR7) […]
# [5] = library stock concentration (final ~1000-fold dilution): 10 mM, cytotoxicity flag (confluency mask): not cytotoxic, agonist: MPLA (TLR4) […]
# [6] = agonist: ODN 1826 (TLR9) 0.5 ug/mL
# [7] = agonist: Pam2CSK4 (TLR2/6) 0.1 ug/mL
# [8] = agonist: Pam3CSK4 (TLR2/1) 0.1 ug/mL
# [9] = library stock concentration (final ~1000-fold dilution): 10 mM, cytotoxicity flag (confluency mask): cytotoxic (confluency <70% of control), agonist: Imiquimod (TLR7) […]
# [10] = library stock concentration (final ~1000-fold dilution): 10 mM, cytotoxicity flag (confluency mask): cytotoxic (confluency <70% of control), agonist: MPLA (TLR4) […]
smiles,measurement,setting,value
CCOC(=O)Nc1cc(-c2ccc(C)c(NS(C)(=O)=O)c2)nn2c(C)nnc12,NF-kB SEAP reporter activity,[1]; [4],1.43
same,NF-kB SEAP reporter activity,[1]; [5],2.52
CCOC(=O)Nc1cc(-c2ccc(C)c(NS(C)(=O)=O)c2)nn2c(C)nnc12 (library stock concentration (final ~1000-fold dilution): 10 mM),NF-kB SEAP reporter activity,[2]; agonist: LPS (TLR4) 0.1 ug/mL,3.81
same,NF-kB SEAP reporter activity,[2]; [6],1.93
same,NF-kB SEAP reporter activity,[2]; [7],0.828
same,NF-kB SEAP reporter activity,[2]; [8],1.44
CCOC(=O)C1=CC(OC(CC)CC)C(NC(C)=O)C(N)C1 (stereo not given) (library stock concentration (final ~1000-fold dilution): 2 mM),NF-kB SEAP reporter activity,[2]; agonist: LPS (TLR4) 0.1 ug/mL,1.17
same,NF-kB SEAP reporter activity,[2]; [6],1.08
same,NF-kB SEAP reporter activity,[2]; [7],1.16
same,NF-kB SEAP reporter activity,[2]; [8],1.11
CCOC(=O)C1=CC(OC(CC)CC)C(NC(C)=O)C(N)C1 (stereo not given),NF-kB SEAP reporter activity,"[1]; library stock concentration (final ~1000-fold dilution): 2 mM, cytotoxicity flag (confluency mask): not cytotoxic, agonist: Imiquimod (TLR7) […]",0.848
same,NF-kB SEAP reporter activity,"[1]; library stock concentration (final ~1000-fold dilution): 2 mM, cytotoxicity flag (confluency mask): not cytotoxic, agonist: MPLA (TLR4) […]",1.03
N#Cc1cnc(Nc2cc(NCC3CNCCO3)c(C(F)(F)F)cn2)cn1 (stereo not given) (library stock concentration (final ~1000-fold dilution): 10 mM),NF-kB SEAP reporter activity,[2]; agonist: LPS (TLR4) 0.1 ug/mL,1.37
same,NF-kB SEAP reporter activity,[2]; [6],1.25
same,NF-kB SEAP reporter activity,[2]; [7],1.34
same,NF-kB SEAP reporter activity,[2]; [8],1.5
N#Cc1cnc(Nc2cc(NCC3CNCCO3)c(C(F)(F)F)cn2)cn1 (stereo not given),NF-kB SEAP reporter activity,[1]; [4],1.66
same,NF-kB SEAP reporter activity,[1]; [5],0.936
CS(=O)c1ccc(-c2nc(-c3ccc(F)cc3)c(-c3ccncc3)[nH]2)cc1 (stereo not given),NF-kB SEAP reporter activity,[1]; [4],1.52
same,NF-kB SEAP reporter activity,[1]; [5],1.61
COc1ccc2cc(-c3[nH]c(-c4ccc(S(C)=O)cc4)nc3-c3ccncc3)ccc2c1 (stereo not given) (library stock concentration (final ~1000-fold dilution): 10 mM),NF-kB SEAP reporter activity,[2]; agonist: LPS (TLR4) 0.1 ug/mL,3.42
same,NF-kB SEAP reporter activity,[2]; [6],2.22
same,NF-kB SEAP reporter activity,[2]; [7],1.74
same,NF-kB SEAP reporter activity,[2]; [8],2.04
CS(=O)c1ccc(-c2nc(-c3ccc(F)cc3)c(-c3ccncc3)[nH]2)cc1 (stereo not given) (library stock concentration (final ~1000-fold dilution): 10 mM),NF-kB SEAP reporter activity,[2]; agonist: LPS (TLR4) 0.1 ug/mL,2.27
same,NF-kB SEAP reporter activity,[2]; [6],0.762
same,NF-kB SEAP reporter activity,[2]; [7],0.716
same,NF-kB SEAP reporter activity,[2]; [8],1.02
COc1ccc2cc(-c3[nH]c(-c4ccc(S(C)=O)cc4)nc3-c3ccncc3)ccc2c1 (stereo not given),NF-kB SEAP reporter activity,[1]; [4],1.81
same,NF-kB SEAP reporter activity,[1]; [5],2.57
CCS(=O)(=O)N1CCN(c2ccc(Nc3ncc(C(N)=O)c(NC4CC4)n3)cc2)CC1.Cl,NF-kB SEAP reporter activity,[1]; [9],0.23
same,NF-kB SEAP reporter activity,[1]; [10],0.398
CCS(=O)(=O)N1CCN(c2ccc(Nc3ncc(C(N)=O)c(NC4CC4)n3)cc2)CC1.Cl (library stock concentration (final ~1000-fold dilution): 10 mM),NF-kB SEAP reporter activity,[3]; agonist: LPS (TLR4) 0.1 ug/mL,0.273
same,NF-kB SEAP reporter activity,[3]; [6],0.218
same,NF-kB SEAP reporter activity,[3]; [7],0.0746
same,NF-kB SEAP reporter activity,[3]; [8],0.121
CCOc1ccc(Cc2cc(C3OC(CO)C(O)C(O)C3O)ccc2Cl)cc1 (stereo not given) (library stock concentration (final ~1000-fold dilution): 10 mM),NF-kB SEAP reporter activity,[2]; agonist: LPS (TLR4) 0.1 ug/mL,1.04
same,NF-kB SEAP reporter activity,[2]; [6],1.2
same,NF-kB SEAP reporter activity,[2]; [7],1.01
same,NF-kB SEAP reporter activity,[2]; [8],1.1
CCOc1ccc(Cc2cc(C3OC(CO)C(O)C(O)C3O)ccc2Cl)cc1 (stereo not given),NF-kB SEAP reporter activity,[1]; [4],1.04
same,NF-kB SEAP reporter activity,[1]; [5],1.03
CCC1(O)CC2CN(CCc3c([nH]c4ccccc34)C(C(=O)OC)(c3cc4c(cc3OC)N(C=O)C3C(O)(C(=O)OC)C(OC(C)=O)C5(CC)C=CCN6CCC43C65)C2)C1.O=S(=O)(O)O (stereo not given) (library stock concentration (final ~1000-fold dilution): 10 mM),NF-kB SEAP reporter activity,[2]; agonist: LPS (TLR4) 0.1 ug/mL,5.34
same,NF-kB SEAP reporter activity,[2]; [6],3.28
same,NF-kB SEAP reporter activity,[2]; [7],1.99
same,NF-kB SEAP reporter activity,[2]; [8],2.22
CCC1=CC2CN(C1)Cc1c([nH]c3ccccc13)C(C(=O)OC)(c1cc3c(cc1OC)N(C)C1C(O)(C(=O)OC)C(OC(C)=O)C4(CC)C=CCN5CCC31C54)C2 (stereo not given) (library stock concentration (final ~1000-fold dilution): 10 mM),NF-kB SEAP reporter activity,[3]; agonist: LPS (TLR4) 0.1 ug/mL,5.34
same,NF-kB SEAP reporter activity,[3]; [6],0.35
same,NF-kB SEAP reporter activity,[3]; [7],1.78
same,NF-kB SEAP reporter activity,[3]; [8],1.95
CCC1(O)CC2CN(CCc3c([nH]c4ccccc34)C(C(=O)OC)(c3cc4c(cc3OC)N(C=O)C3C(O)(C(=O)OC)C(OC(C)=O)C5(CC)C=CCN6CCC43C65)C2)C1.O=S(=O)(O)O (stereo not given),NF-kB SEAP reporter activity,[1]; [4],2.54
same,NF-kB SEAP reporter activity,[1]; [5],2.37
CCC1=CC2CN(C1)Cc1c([nH]c3ccccc13)C(C(=O)OC)(c1cc3c(cc1OC)N(C)C1C(O)(C(=O)OC)C(OC(C)=O)C4(CC)C=CCN5CCC31C54)C2 (stereo not given),NF-kB SEAP reporter activity,[1]; [9],2.47
same,NF-kB SEAP reporter activity,[1]; [10],2.6
CCC1(O)CC2CN(CCc3c([nH]c4ccccc34)C(C(=O)OC)(c3cc4c(cc3OC)N(C)C3C(O)(C(=O)OC)C(OC(C)=O)C5(CC)C=CCN6CCC43C65)C2)C1.O=S(=O)(O)O (stereo not given),NF-kB SEAP reporter activity,[1]; [9],2.51
same,NF-kB SEAP reporter activity,[1]; [10],2.53
CCC1(O)CC2CN(CCc3c([nH]c4ccccc34)C(C(=O)OC)(c3cc4c(cc3OC)N(C)C3C(O)(C(=O)OC)C(OC(C)=O)C5(CC)C=CCN6CCC43C65)C2)C1.O=S(=O)(O)O (stereo not given) (library stock concentration (final ~1000-fold dilution): 10 mM),NF-kB SEAP reporter activity,[3]; agonist: LPS (TLR4) 0.1 ug/mL,5.91
same,NF-kB SEAP reporter activity,[3]; [6],2.96
same,NF-kB SEAP reporter activity,[3]; [7],1.48
same,NF-kB SEAP reporter activity,[3]; [8],1.94
